Source: the supplement of paper PMC7156485
A number with no mark means an inactive call.

tested on: HCC1569; assay: H1.0 immunofluorescence intensity relative to DMSO (% of DMSO); higher = stronger H1.0 induction, active = 140 or more; settings: concentration: 10 µM; 24 h
Method in brief: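 In 384-well plates holding 800 HCC1569 or TDF cells per well in RPMI with 10% FBS, compounds were tested at 10 µM for 24 h at 37 °C in triplicate. Fixation used 3.7% formaldehyde. Staining used a rabbit anti-H1.0 antibody with an AlexaFluor 647 secondary, plus DAPI. Each value, H1.0 nuclear intensity or cell number, is a median of replicates shown as percent of the plate control, and HCC1569 values were smoothed for positional effects.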
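Also: TDF is a line of transformed human dermal fibroblasts of mesenchymal origin.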

Structure (SMILES)	H1.0 immunofluorescence intensity
CCC=CCC(O)C=CC=CCC=CCC=CCCCC(=O)O (stereo not given)	94.3
CN1CCN(C2=Nc3ccccc3Sc3ccc(Cl)cc32)CC1 [Clothiapine]	110
CC(O)C1C(=O)N2C(C(=O)O)=C(SCCN=CN)CC12 (stereo not given) [Imipenem]	102
O=c1cc(N2CCNCC2)oc2c(-c3ccccc3)cccc12	136
COc1cccc2c1C1CN(CCCCn3c(=O)[nH]c4c(sc5ncc(-c6ccccc6)nc54)c3=O)CC1CO2.Cl (stereo not given) [Fiduxosin hydrochloride]	116
CC(C)CNCc1ccc(-c2ccccc2S(=O)(=O)N2CCCC2)cc1.Cl	100
NC1CCCCC1N.O=C([O-])C(=O)[O-].[Pt+2] (stereo not given) [Oxaliplatin]	121
C[C@@H]1CCN(C(=O)CC#N)C[C@@H]1N(C)c1ncnc2[nH]ccc12	96.3
CC1(C)CCC(C)(C)c2cc(C3(c4ccc(C(=O)O)cc4)OCCO3)ccc21	92.2
COC1C=COC2(C)Oc3c(C)c(O)c4c(O)c(cc(O)c4c3C2=O)NC(=O)C(C)=CC=CC(C)C(O)C(C)C(O)C(C)C(OC(C)=O)C1C (stereo not given)	103
CCCCCCCCC=CCCCCCCCCCCCC(=O)O [13(E)-Docosenoic acid]	101
C=CCc1ccc(O)c(OC)c1 [Eugenol]	95.1
CC(=O)N1CCN(C(=O)/C=C/c2ccc(Sc3ccccc3C(C)C)c([N+](=O)[O-])c2)CC1	123
CCn1c(=O)[nH]c2cc(Cl)c(Cl)cc21	95.7
COc1cc2c3cc1Oc1c(OC)c(OC)cc4c1C(Cc1ccc(OC(=O)c5ccc([N+](=O)[O-])cc5)c(c1)Oc1ccc(cc1)CC3N(C)CC2)N(C)CC4 (stereo not given) [E6 Berbamine]	97.7
CC1(C)C(=O)N(CCN2CCC(C(=O)c3ccc(F)cc3)CC2)c2ccccc21.Cl [LY-310,762 hydrochloride]	95.7
Cn1c(=O)c2c(ncn2C)n(C)c1=O [Caffeine]	91.3
CNC1C(O)C(NC)C2OC3(O)C(=O)CC(C)OC3OC2C1O.Cl.Cl (stereo not given) [Spectinomycin.2HCl]	100
CN1C2CCC1CC(OC(=O)c1c[nH]c3ccccc13)C2.Cl (stereo not given) [3-Tropanyl-indole-3-carboxylate hydrochloride]	112
CCCNC(=O)NS(=O)(=O)c1ccc(Cl)cc1 [Chlorpropamide]	91.2

Structure (SMILES)	H1.0 immunofluorescence intensity
Cc1ccccc1N1C(=O)c2cc(S(N)(=O)=O)c(Cl)cc2NC1C (stereo not given) [Metolazone]	91.1
CCCCNc1ccc(C(=O)OCCN(C)C)cc1.Cl [Tetracaine hydrochloride]	95.8
CCN(CC)C(=S)SSC(=S)N(CC)CC [Tetraethylthiuram disulfide]	102
Nn1nnc2ccccc21 [1-Aminobenzotriazole]	85.9
CN(C)NN=C1N=CN=C1C(N)=O [Dacarbazine]	101
COc1ccc(S(=O)(=O)Nc2nc(-c3cccc([N+](=O)[O-])c3)cs2)cc1OC	97.7
C#Cc1cccc(Nc2ncnc3cc(OCCOC)c(OCCOC)cc23)c1 [Erlotinib]	108
C[C@H](O)[C@H](O)[C@H]1CNc2[nH]c(N)nc(=O)c2N1.Cl.Cl	97
CC(C)n1cnc2c(NCc3ccccc3)nc(NCCCO)nc21 [Bohemine]	106
COc1ccc(CC2c3cc(OC)c(OC)cc3CC[N+]2(C)CCC(=O)OCCCCCOC(=O)CC[N+]2(C)CCc3cc(OC)c(OC)cc3C2Cc2ccc(OC)c(OC)c2)cc1OC.O=S(=O)([O-])c1ccccc1.O=S(=O)([O-])c1ccccc1 (stereo not given) [Atracurium besylate]	110
O=c1c(-c2ccc(O)cc2)coc2cc(OC3OC(CO)C(O)C(O)C3O)cc(O)c12 (stereo not given) [Genistin]	86.4
OCc1c[nH]c2ccccc12 [Indole-3-carbinol]	110
O=c1[nH]c(=O)n(C2CC(O)C(CO)O2)cc1F (stereo not given) [Floxuridine]	119
CC(=O)NC1C(N=C(N)N)C=C(C(=O)O)OC1C(O)C(O)CO (stereo not given)	99
O=C(O)c1cc(N(Cc2ccccc2O)Cc2ccccc2O)ccc1O [Lavendustin B]	93.1
C=CC1CN2CCC1CC2C(O)c1ccnc2ccc(OC)cc12.C=CC1CN2CCC1CC2C(O)c1ccnc2ccc(OC)cc12.O=S(=O)(O)O (stereo not given) [Quinine sulfate]	100
CC1(NCC(O)COc2cccc3[nH]ccc23)CCC(C(C)(C)NC(=O)CBr)CC1 (stereo not given) [Pindobind-5HT1A]	178 (active)
CCC=CCC=CCC=CCC=CCC=CCCCC(=O)O	96.4
CCN1CCCC1CNC(=O)c1c(O)c(Cl)cc(Cl)c1OC (stereo not drawn) [S(-)-Raclopride]	104
COC1=C(OC)C(=O)c2ccccc2C1=O [2,3-Dimethoxy-1,4-naphthoquinone]	128
